# Data from PubChem BioAssay AID2685 (National Center for Advancing Translational Sciences (NCATS), 2010).
# Among all 320,000 compounds or so, about 2,100 (0.66%) were called active. About 53% were inconclusive and are not listed. The call rests on the fitted dose curve; in most records, active means well fitted inhibition curve with a large enough effect in the signal ratio, with a control signal flat (not every such curve was filed as active); inconclusive means small, poorly fitted or top-dose-only effect, or effect the other way, or a change in a side signal; inactive means flat fitted curve, though single readings scatter; the % refers to the signal ratio. For the sample, actives were picked, then their nearest neighbours and some compounds at random.
# Assay: qHTS Assay for Lipid Storage Modulators in Drosophila S3 Cells;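 on cell number change: cells counted by Cell Tracker Red CMTPX staining in the red channel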; on lipid storage change, negative = inhibition: on the % scale 0 is the no-effect control and ±100 the full control effect
# Details: BODIPY lipid droplet fluorescence, 18-24 h, cells fed with added oleic acid; cell number change: measured here: cell count max response; series mostly up to 46.1 µM; lipid storage change, negative = inhibition: at the top concentration
# Outline: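 Laser-scanning cytometry quantifies lipid droplet accumulation (500–530 nm total intensity; droplet/cell object ratio) in oleic acid-fed (400 uM added) Drosophila S3 cells treated with a concentration series. 20 uM Triacsin C defined 100% inhibition.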
# Potency means the concentration at half of the fitted maximal effect.
SMILES,"lipid storage change, negative = inhibition",cell number change,Potency,outcome
O=c1oc(-c2ccccc2Br)nc2ccccc12,–,-5.52%,–,inactive
COc1cccc(/C=N/N(C)C2=NS(=O)(=O)c3ccccc32)c1O,–,12.6%,–,inactive
COc1cc2c(cc1OC)C(c1ccccc1)N(C(=O)c1cccc(S(C)(=O)=O)c1)CC2 (stereo not drawn),–,14.6%,–,inactive
CCOc1ccc(C(=O)NCC(=O)OCc2ccc(F)cc2Cl)cc1,8.58% (inactive),13.4%,–,–
CCOc1ccc(-n2c(N)c(C(=O)NCc3ccco3)sc2=S)cc1,-2.67% (inactive),1.94%,–,–
Nc1[nH][nH]c(=O)c1N=Nc1cccc(Cl)c1,26.5% (inactive),1.25%,–,–
CC(C)/C(=N/Nc1ccccc1[N+](=O)[O-])c1ccccc1,–,-12.6%,9.2 µM (active),–
Cc1ccc(N/C(N)=N/c2nc3c(c(=O)[nH]2)CCCC3)c(C)c1,-16.9% (inactive),25.1%,–,–
Cc1ccc(C)c(CN2CCC(CNC(=O)Nc3cccc(Cl)c3C)CC2)c1,–,-2.78%,25.9 µM (active),–
COc1cccc(C2/C(=C(/O)c3ccncc3)C(=O)C(=O)N2CCCN(C)C)c1 (stereo not drawn),–,2.93%,6.51 µM (active),–
COc1ccc(OC(=O)NCCc2ccccc2)cc1,6.1% (inactive),–,–,–
CC(=O)Nc1ccc(NC(=O)CSc2nnc(C3CC3)n2C)cc1,-0.569% (inactive),-6.84%,–,–
CCN(CC(=O)NC1CCCC1)S(=O)(=O)c1ccc(C)cc1,–,–,–,inactive
CCCCc1c(O)nc2sccn2c1=O,–,–,–,inactive
CCn1c(CCNC(=O)c2ccc(C)cc2)n[nH]c1=S,18% (inactive),22.9%,–,–
Cc1ccc(-c2nnc(SCC(=O)Nc3nccs3)n2N)cc1,–,-14.7%,–,inactive
COc1cccc(CNC(=O)CC2Sc3ccccc3NC2=O)c1 (stereo not drawn),-8.39% (inactive),–,–,–
COc1ccc(CCNC(=O)C(=O)NCC2OCCN2S(=O)(=O)c2cccs2)cc1 (stereo not drawn),15.5% (inactive),0.232%,–,–
CC(Oc1ccccc1)c1nnc(SCC(=O)NC2CC2)n1C (stereo not drawn),-12.4% (inactive),17.8%,–,–
CCCCCN=CC1=C(O)CC(c2ccccc2)CC1=O (stereo not drawn),-7.93% (inactive),-15.5%,–,–
COc1ccccc1N1CCN(CC(O)COc2ccc3c(c2)CCC3)CC1 (stereo not drawn),–,1.49%,–,inactive
CC(=O)Nc1ccc(S(=O)(=O)NNC(=O)CCC(=O)Nc2cc(C)ccc2C)cc1,–,1.21%,2.31 µM (active),–
CCOC(=O)C(C)(C)N(Cc1cccc(C)c1)S(=O)(=O)c1ccc(Cl)c([N+](=O)[O-])c1,–,-21.7%,16.4 µM (active),–
CCc1ccc(S(=O)(=O)N(C(=O)c2ccncc2)c2ccc(OC(=O)c3ccncc3)cc2)cc1,–,-8%,18.4 µM (active),–

SMILES,"lipid storage change, negative = inhibition",cell number change,Potency,outcome
CCC(C)N1C(=O)S/C(=C/c2ccc(N3CCOCC3)cc2C)C1=O (stereo not drawn),11.5% (inactive),12.1%,–,–
C=CCNC(=O)/C(C#N)=C\c1cc(Cl)c(O)c(OCC)c1,-22% (inactive),2.03%,–,–
CCOC(=O)C1CCN(C(=O)c2ccc(N3CCCC3=O)cc2)CC1,-4.81% (inactive),2.94%,–,–
O=C(COC(=O)CCc1c[nH]c2ccccc12)Nc1cc([N+](=O)[O-])ccc1Cl,9.58% (inactive),17.2%,–,–
C/C(=N\N=C\c1cccc(F)c1)c1nnn(-c2nonc2N)c1C,20.8% (inactive),-1.27%,–,–
Cc1cc(C)n2ncc(C(=O)O)c2n1,16.6% (inactive),12.3%,–,–
O=C(CCCCCn1c(=S)[nH]c2ccc(N3CCOCC3)cc2c1=O)NCCc1ccccc1,-1.13% (inactive),-6.4%,–,–
Cc1ccc(/C=N/NC(=O)c2ccc(Br)o2)s1,–,-8.7%,3.66 µM (active),–
CCS(=O)(=O)c1ccc2oc(SCC(=O)Nc3ccc(OC)cc3)nc2c1,11.2% (inactive),7.84%,–,–
CCn1c(=O)c(C(=O)Nc2ccccc2C)c(O)c2ccccc21,5.2% (inactive),4.59%,–,–
COc1ccc(-c2csc(NC(=O)c3cccc(N4C(=O)CCC4=O)c3)n2)cc1C,-7.59% (inactive),-26.1%,–,–
Cc1ccsc1/C=N/n1cnnc1,-1.09% (inactive),4.23%,–,–
Cc1ccc(S(=O)(=O)Nc2ccc(-n3cnnn3)cc2)c(C)c1,–,-8.9%,0.58 µM (active),–
O=C1CNC(=O)N1CC(=O)N1CCCc2ccccc21,–,-34.5%,29.1 µM (active),–
O=C(CN(Cc1ccccc1)S(=O)(=O)c1ccccc1)N/N=C/c1ccc([N+](=O)[O-])cc1,13.5% (inactive),-4.65%,–,–
NS(=O)(=O)c1ccc(CCNC(=O)CSc2ccc3ccccc3c2)cc1,2.99% (inactive),–,–,–
NC(=O)CSc1cn(CCNC(=O)c2cccs2)c2ccccc12,11.3% (inactive),22.5%,–,–
CCCN=CC1=C(O)CC(c2ccccc2)CC1=O (stereo not drawn),2.06% (inactive),5.05%,–,–
CCOC(=O)c1sc(=NC(=O)c2ccc(OC)c(OC)c2)n(C)c1C,9.28% (inactive),0.273%,–,–
Fc1cccc(CCN2CCNC[C@H]2Cc2cccc3ccccc23)c1,–,–,14.6 µM (active),–
Nc1nc(-c2ccccc2)nn1C(=O)c1ccco1,-0.905% (inactive),-9.73%,–,–
O=C(/C=C/c1ccccc1)Nn1c(-c2cccs2)nc2ccccc2c1=O,17.1% (inactive),20.7%,–,–
Nc1nc(-c2ccccc2)c(-c2ccccc2)o1,7.81% (inactive),3.44%,–,–
